Source: PubChem (The Scripps Research Institute Molecular Screening Center)
Hits are enriched below; roughly 5.7% of the tested compounds scored in any of these assays.
ssDAF12 agonist: S. stercoralis DAF-12 nuclear receptor activators, primary screen, cell-based, luminescence, HEK293, GRIP1 co-expression, lit1-tk-luc | Nuclear hormone receptor DAF-12 (Strongyloides stercoralis) | HEK293 ssDAF-12/GRIP1 lit1-tk-luc reporter; % of 3 µM dafachronic acid response | activation, % at 6.8 µM | hit rate 1% among 370,000;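 active = activation above the mean over all tested compounds plus 3 SD, cut at about 0.9% in these data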
DAX1 inh-1: DAX1 (NR0B1) inhibitors on StAR promoter, primary screen, cell-based, luminescence, SF-1 (NR5A1), full-length DAX-1; HEK293T StAR-luciferase reporter, SF-1/DAX-1 repression relief; inhibition, % at 6.8 µM; hit rate 1.1% among 370,000;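 active = inhibition above the mean over all tested compounds plus 3 SD, cut at about 3.6% in these data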;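 note: higher inhibition means more luminescence from relief of DAX-1 repression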
hcDAF12 agonist: H. contortus DAF-12 nuclear receptor activators, primary screen, cell-based, luminescence, HEK293, lit1-tk-luc reporter; HEK293 hcDAF-12 lit1-tk-luc reporter; 0% DMSO, 100% Δ7-dafachronic acid; activation, % at 6.8 µM; hit rate 1.4% among 370,000; AID 652067, 2013;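 active = activation above the mean of all tested compounds plus 3 SD, cut at about 5.5% in these data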
AHR act: AHR activators, primary screen, cell-based, luminescence, luciferase reporter, human. Aryl hydrocarbon receptor (Homo sapiens), P35869. AID 2796, 2010. hit rate 2.5% among 320,000. activation, % at 5 µM. AHR-responsive luciferase reporter cells; in the data active = activation above about 47%
DAX1 inh-2: DAX1 (NR0B1) inhibitors, primary screen, cell-based, HEK293, Gal4-DAX1, luciferase luminescence; Nuclear receptor subfamily 0 group B member 1 (Homo sapiens), P51843; HEK293 Gal4-DAX1 luciferase reporter; inhibition, % at 6.75 µM; hit rate 0.99% among 340,000;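 active = inhibition above the mean over all tested compounds plus 3 SD, cut at about 4.2% in these data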;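 note: inhibition shows as a rise in luminescence from relieved DAX1 repression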
Target sequence (P51843 207-470 limits assumed): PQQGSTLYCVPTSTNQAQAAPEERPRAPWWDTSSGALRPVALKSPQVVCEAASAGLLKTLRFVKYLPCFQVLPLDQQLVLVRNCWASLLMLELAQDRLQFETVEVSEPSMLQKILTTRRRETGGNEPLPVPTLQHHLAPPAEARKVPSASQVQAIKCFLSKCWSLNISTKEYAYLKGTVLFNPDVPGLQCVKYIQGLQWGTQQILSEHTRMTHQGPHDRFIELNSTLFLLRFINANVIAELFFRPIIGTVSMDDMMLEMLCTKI
hgDAF-12 ag: H. glycines DAF-12 receptor agonists, primary screen, cell-based, luminescence, HEK293, GAL4 fusion, UAS-luciferase; Nuclear hormone receptor DAF-12 (Heterodera glycines), GAL4 fusion; HEK293 GAL4-hgDAF12 UAS-luciferase reporter, agonist luminescence; normalized to butyrate control; activation, % at 6.8 µM; hit rate 1.8% among 370,000; AID 687014, 2013;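 active = activation above a cutoff set at the mean of all screened compounds plus 3 SD, cut at about 10% in these data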
Of the large screens only hits and unclear results are named; the others gave an inactive call.

CN1C(=O)[C@@](O)(c2cccn2C)c2cc(Cl)ccc21	ssDAF12 agonist 0.9 (no result: AHR act, DAX1 inh-2)
COc1ccc(-c2nc3ccccc3o2)cc1NC(=O)c1ccc(Br)o1	AHR act 77
CCCCCCCCS(=O)CCC(=O)O (configuration not stated)	none
COC(=O)C(Cc1c[nH]c2ccccc12)NC(=O)C(=O)c1c[nH]c2ccccc12 (configuration not stated)	hcDAF12 agonist 5.9
Nn1c(SCC(=O)Nc2ccc3c(c2)OCCO3)nnc(CCC(=O)O)c1=O	none
Cc1cccc(-c2cccc3c4c([nH]c23)[C@@H]2C[C@H](N(C)C(=S)NCCc3ccccc3)[C@H]([C@H](C)O)CN2CC4)c1	none (no result: AHR act, DAX1 inh-2)
Cc1cccc(N2CCc3c2nc2ccc(Br)cc2c3N)c1	AHR act 108
CC(=O)Nc1ccc(/C=N/Nc2nncc3ccccc23)cc1	DAX1 inh-2 5.0 (no result: AHR act)
Fc1ccc(-c2csc(NC3=NCCC3)n2)cc1	AHR act 55
COc1ccc(Nc2nc(C)cc(C)c2C#N)cc1	AHR act 65.4
O=S1(=O)CC(N2CCCC2)CN1C1CCCCC1 (configuration not stated)	DAX1 inh-1 4.3 (no result: AHR act, DAX1 inh-2)
Cc1c(C(=O)N2CCC[C@H]2C(N)=O)oc2c(F)cccc12	DAX1 inh-2 6.0 (no result: AHR act)
COc1ccc(-c2csc(NNC3=NCCCCC3)n2)cc1	none (no result: DAX1 inh-2)
CCOc1ccccc1NC(=O)c1ccccc1-c1ccccc1	none
CC(C)(O)C#Cc1ccc(C(=O)NCCc2ccc(S(N)(=O)=O)cc2)cc1	none
O=C1NC(N2CCOCC2)=N/C1=C/c1ccc2c(c1)OCO2	AHR act 54
CC1(C)CC2CC(C)(CN2C(=O)c2ccc([N+](=O)[O-])cc2[N+](=O)[O-])C1 (configuration not stated)	DAX1 inh-2 6.7
Oc1ccc(/C=N/Nc2ccc3ccccc3c2)c(O)c1	AHR act 61
N#CCCN(C(=O)CSc1n[nH]c(=O)[nH]c1=O)c1ccccc1	none
COc1ccc(CCNC(=O)c2ccc(N3CCCCS3(=O)=O)cc2)cc1OC	none
Cc1nn(C)c(C)c1S(=O)(=O)N(CC(=O)Nc1ccc2c(c1)OCO2)c1ccc(C(C)C)cc1	AHR act 56
Cc1nc(Nc2cccc(F)c2)c2oc3ccccc3c2n1	AHR act 49
CN(Cc1cccs1)C(=O)CCCc1c[nH]c2ccccc12	none
O=C(/C=C/c1ccc([N+](=O)[O-])cc1)N1CCN(c2ccccc2F)CC1	DAX1 inh-2 5.2
CCOc1ccc(Br)cc1C(=O)N/N=C/c1cccnc1	AHR act 67
COc1ccc(-n2cc(CNCCc3nc(C)cc(C)n3)c(-c3ccccc3Cl)n2)cc1	none
CSc1nc2ccc(NC(=O)COc3ccccc3F)cc2s1	DAX1 inh-1 3.7
COc1ccc(-c2nc(SCC(=O)Nc3nccs3)c(-c3ccc(Cl)cc3)[nH]2)cc1	AHR act 72
O=C(CSc1ncn[nH]1)N1CCN(c2nnc(-c3ccccc3)c3ccccc23)CC1	none
COc1ccc(C2CC2/C(C)=N/OC(=O)C2CC2)cc1 (configuration not stated)	none
Nc1ncnc2c1ncn2C1C=C(CO)C(O)C1O (configuration not stated)	DAX1 inh-2 7.6 (no result: ssDAF12 agonist, DAX1 inh-1, hcDAF12 agonist, AHR act, hgDAF-12 ag)
Fc1ccc(CSc2ncnc3c2ncn3C2CCCCO2)cc1 (configuration not stated)	none (no result: AHR act)
CC(C)(O)C1CC[C@@](C)([C@@H]2CC[C@]3(C)[C@H]2[C@H](O)CC2[C@@]4(C)CCC(O)C(C)(C)C4C(OC4OC(CO)C(O)C(O)C4O[C@@H]4OCC(O)C(O)C4O)C[C@]23C)O1 (some centres not stated)	none
Cc1cc(NC(=O)c2ccc(Cl)cc2)n(CCOC(=O)c2ccc(Cl)cc2)n1	none
O=C(Cc1ccccc1)c1ccc(N2CCOCC2)cc1	hgDAF-12 ag 11 (no result: AHR act)
Cc1cc(C(=O)N/N=C/c2ccc([N+](=O)[O-])cc2)c(C)o1	hgDAF-12 ag 11
COCc1c(C(=O)N2CCN(Cc3ccc4c(c3)OCO4)CC2)oc2ccccc12	none
CCN(CC)CC(=O)Nn1c(C)nc2c(ncn2-c2ccccc2)c1=O	none
CN1CCCCC(NC(=O)c2ccc3ccccc3c2)C1=O (configuration not stated)	hgDAF-12 ag 10.6 (no result: AHR act, DAX1 inh-2)
CCn1c2ccccc2c2cc(N=C3SC(CC(=O)Nc4ccccc4OC)C(=O)N3CCOC)ccc21 (configuration not stated)	AHR act 62
COc1ccc(N(CC(=O)Nc2ccc3c(c2)OCCO3)S(=O)(=O)c2c(C)nn(C)c2C)cc1	none
CC(C)(C)c1ccc(C(=O)NC(=S)Nc2nc3c(s2)CCCC3)cc1	none
Cc1ccc2c(C)c(C(=O)N(C)C(C)c3ccon3)oc2c1C (configuration not stated)	DAX1 inh-1 4.2
O=C(O)C1CCC(=O)N1C1CCCC1 (configuration not stated)	none
O=C1Nc2ccc(Br)cc2/C1=C/C(=O)c1ccc2c(c1)OCO2	AHR act 69.9
C=CCn1c(CCc2ccccc2)nnc1SCC(=O)OC	none
CCN1C(=O)c2cccc3c(S(=O)(=O)Nc4ncccc4C)ccc1c23	none
O=C(Nc1ccccc1C(=O)Nc1ccc2c(c1)OCO2)c1ccco1	AHR act 47.3
Nc1c2c(nc3ccc(Br)cc13)N(Cc1ccccc1)CC2	AHR act 50
O=c1cc(C(F)(F)F)oc2c1ccc1ccccc12	none
CCOC(=O)c1cc(-c2ccc(OC(F)F)cc2)nc2nc(SC)[nH]c(=O)c12	none
CCOC(=O)c1c(C)[nH]c(N=Nc2ccccc2Cl)c1C	none
COc1ccc(NC(=O)c2ccccc2NC(=O)c2ccco2)cc1	AHR act 62.6
Cc1cc2nc(-c3ccc(F)cc3)c(CC3CCCCC3)n2c(C)c1Br	ssDAF12 agonist 1.0 (no result: AHR act, DAX1 inh-2)
Cc1cccc(-n2c(O)cnc2Nc2nc(C)cc(C)n2)c1	AHR act 64.8 (no result: DAX1 inh-2)
O=C(Nc1ccccc1)Nc1nccs1	none
CN(C)CCCNc1cc(-c2ccccc2)nc2cc(-c3cccc(F)c3)nn12	none
CC(=O)Cc1nsc(Nc2ccc(F)cc2)n1	none
Cc1cc2nc(-c3ccc(SCC(=O)Nc4nccs4)nc3)[nH]c2cc1C	none (no result: AHR act)
COc1ccc(-c2c(-c3ccc(OC)nc3)c3ccccc3n2C)cc1	AHR act 63
COC(=O)c1cc(NC(=O)c2cccc(C(F)(F)F)c2)c(=O)oc1C	none
CCC(C)Sc1nc2c(cnn2-c2ccccc2)c(=O)[nH]1 (configuration not stated)	AHR act 66
Cc1nn2c(Nc3ccccc3)c3c(nc2c1-c1ccccc1)CCC3	none
